Measured values reported in PubChem BioAssay (NCATS).
A number with no mark means an inactive call. Inconclusive results are not listed. Entries that show only a call come without a potency. Active and inactive are the calls of the source. Calls come from the whole dose curve; as a rule, active = well fitted inhibition curve with a large enough effect; inconclusive = small, poorly fitted or top-dose-only effect; inactive = flat fitted curve, though single readings scatter.
Potency is the fitted concentration of half-maximal effect.

These compounds were tested against Phospholipid hydroperoxide glutathione peroxidase GPX4 (Homo sapiens) (UniProt P36969) (assay: Primary qHTS Assay for Inhibitors of Recombinant Selenoprotein Glutathione Peroxidase 4 (GPX4) (AID 1845192; note: nearly all actives have a fitted effect of over 65% in size)). Settings: recombinant GPX4, GR-coupled NADPH fluorescence, 15 min; series mostly up to 50 µM.
Chain of Phospholipid hydroperoxide glutathione peroxidase GPX4 (Homo sapiens) (P36969 whole entry, looked up): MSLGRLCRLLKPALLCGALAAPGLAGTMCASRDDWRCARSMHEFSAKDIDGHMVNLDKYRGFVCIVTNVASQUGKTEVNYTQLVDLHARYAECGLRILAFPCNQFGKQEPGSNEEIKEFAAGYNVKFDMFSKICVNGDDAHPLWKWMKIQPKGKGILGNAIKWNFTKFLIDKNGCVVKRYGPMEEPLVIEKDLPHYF
Summary of the method: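 GR-coupled assay: recombinant GPX4 preincubated 30 min with compound at room temperature; final 200 nM GPX4, 1 mM GSH, 0.5 mM cumene hydroperoxide, 0.5 mM NADPH, 100 nM GR, 0.01% BSA, pH 7.5 Tris. NADPH fluorescence (340/450 nm) read at 0 and 15 min.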
With `C=C[C@H]1CN2CC[C@H]1C[C@@H]2C(O)c1ccnc2ccc(OC)cc12` (stereo not given in full) the Potency was “inactive”. For `OC1CCC(Nc2ncc3nc(Nc4c(F)cc(F)cc4F)n([C@H]4CCOC4)c3n2)CC1` (stereo not given in full), the Potency was 20.2 µM (active). `COc1ccc2c(OC)c3ccoc3nc2c1OC` was tested, and the Potency was “inactive”. For `CC(C)CN(C[C@@H](O)[C@H](Cc1ccccc1)NC(=O)O[C@@H]1CO[C@H]2OCC[C@H]21)S(=O)(=O)c1ccc(N)cc1`, the Potency was “inactive”. With `O=[N+]([O-])c1cn2c(n1)OCC(OCc1ccc(OC(F)(F)F)cc1)C2` (stereo not given) the Potency was “inactive”. In the case of `O=C(O)c1cn(C2CC2)c2cc(N3C[C@@H]4C[C@H]3CN4)c(F)cc2c1=O`, the Potency is reported as 10.1 µM (active). With `COc1cc2oc(-c3ccc(O)cc3O)cc2c(OC)c1CC=C(C)C` the Potency was “inactive”. `Cc1c(C(=O)Nc2ccc(N3CC(C)OC(C)C3)nc2)cccc1-c1ccc(OC(F)(F)F)cc1` (stereo not given) was tested, and the Potency was “inactive”. `CC(=O)O[C@H]1C(=O)[C@@]2(C)[C@H]([C@H](OC(=O)c3ccccc3)[C@]3(O)C[C@H](OC(=O)[C@H](O)[C@@H](NC(=O)c4ccccc4)c4ccccc4)C(C)=C1C3(C)C)[C@]1(OC(C)=O)CO[C@@H]1C[C@@H]2O` was tested, and the Potency was “inactive”. With `COc1ccc(CC2NCCc3c2[nH]c2ccc(C)cc32)cc1OC` (stereo not given) the Potency was “inactive”. In the case of `Cc1ccc(F)cc1C(=O)Nc1ccc(C(=O)N2Cc3cccn3Cc3ccccc32)c(Cl)c1`, the Potency is reported as “inactive”. For `OCC1OC(Oc2cc(O)cc(/C=C/c3ccc(O)cc3)c2)C(O)C(O)C1O` (stereo not given), the Potency was “inactive”. `Cc1cn(C2C=CC(CO)O2)c(=O)[nH]c1=O` (stereo not given) was tested, and the Potency was “inactive”. With `COc1ccc(C2COc3cc(O)ccc3C2)c(O)c1` (stereo not given) the Potency was “inactive”. In the case of `C[C@@H]1C(=O)O[C@H]2[C@@H](O)C34[C@H]5C[C@@H](C(C)(C)C)C36[C@@H](OC(=O)[C@@H]6O)O[C@@]4(C(=O)O5)[C@@]12O` (stereo not given in full), the Potency is reported as “inactive”. With `O=C(Nc1ccc(Cl)cc1F)c1ccccc1O` the Potency was “inactive”. `CCOC(=O)Nc1cc(-c2ccc(C)c(NS(C)(=O)=O)c2)nn2c(C)nnc12` was tested, and the Potency was “inactive”. In the case of `Cn1nnc(-c2ccc(-c3ccc(N4C[C@H](COP(=O)(O)O)OC4=O)cc3F)cn2)n1`, the Potency is reported as 22.7 µM (active).

The compounds below were run against Luciferin 4-monooxygenase (Photinus pyralis) (UniProt P08659) (assay: Primary firefly luciferase (FLuc) qHTS assay for identification of artifact compounds. (AID 1845220; note: nearly all actives have a fitted effect of over 60% in size)). Settings: purified firefly luciferase, luminescence, 5 min; series mostly up to 54.1 µM.
Summary of the method: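 Enzymatic FLuc inhibition assay: compounds pre-exposed to luciferin/ATP (10 uM each) for 15 min, then purified P. pyralis enzyme at 10 nM added. Read-out: luminescence at 5 min.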
For `CC(c1ncncc1F)C(O)(Cn1cncn1)c1ccc(F)cc1F` (stereo not given), the Potency was “inactive”. `CNC(C)C(=O)NC(C(=O)N1CCCC1c1nc(C(=O)c2ccc(F)cc2)cs1)C1CCCCC1` (stereo not given) was tested, and the Potency was “inactive”. For `Cn1nc(C(C)(C)C)cc1C(=O)NC(Cc1cccc(Cl)c1)C(=O)NCC#N` (stereo not given), the Potency was “inactive”. For `CS(=O)(=O)NCC1CCC(Nc2nc3c(s2)CCSc2ccccc2-3)CC1` (stereo not given), the Potency was “inactive”. In the case of `CC(=O)OC[C@@]12C(=O)C[C@@H](C)[C@]3(C[C@@H](c4ccoc4)O[C@H]3OC(C)=O)[C@H]1CCC[C@]21CO1`, the Potency is reported as “inactive”. In the case of `NC(=O)C(CCC(F)(F)F)N(Cc1ccc(-c2ncon2)cc1F)S(=O)(=O)c1ccc(Cl)cc1` (stereo not given), the Potency is reported as “inactive”. `COc1cc2c3c(cc4ccccc4c3c1O)NC2=O` was tested, and the Potency was “inactive”. For `CC[C@H]1OC(=O)[C@](C)(F)C(=O)[C@H](C)[C@@H](O[C@@H]2O[C@H](C)C[C@H](N(C)C)[C@H]2O)[C@](C)(OC)C[C@@H](C)C(=O)[C@@H](C)[C@H]2N(CCCCn3cc(-c4cccc(N)c4)nn3)C(=O)O[C@]12C`, the Potency was “inactive”. `COc1nc2sc(C(=O)NC3CC3)c(N)c2c(C)c1Cl` was tested, and the Potency was “inactive”. With `CC1(c2nc3c(C(N)=O)cccc3[nH]2)CCCN1` (stereo not given) the Potency was “inactive”. For `COC(=O)N[C@H](C(=O)N1[C@@H]2CC[C@@H](C2)[C@H]1c1nc2ccc(-c3ccc4c(c3)C(F)(F)c3cc(-c5cnc([C@@H]6CCC7(CC7)N6C(=O)[C@@H](NC(=O)OC)C(C)C)[nH]5)ccc3-4)cc2[nH]1)C(C)C`, the Potency was “inactive”. `CC1(C)CC[C@]2(C(=O)O)CC[C@]3(C)C(=CCC4[C@@]5(C)C[C@@H](O)[C@H](O)C(C)(C)C5CC[C@]43C)C2C1` (stereo not given in full) was tested, and the Potency was “inactive”. With `CC1=C(/C=C/C(C)=C\C=C\C(C)=C/C(=O)O)C(C)(C)CCC1` the Potency was “inactive”. `CC(=O)N1CCN(Cc2ccc([C@H](C)Nc3nccc(N4C(=O)OC[C@@H]4C(C)C)n3)cc2)CC1` was tested, and the Potency was “inactive”. `C=C[C@H]1CN2CC[C@H]1C[C@@H]2C(O)c1ccnc2ccc(OC)cc12` (stereo not given in full) was tested, and the Potency was “inactive”. For `Cc1cc(C)c2c(N)c(C(=O)NCc3ccc(Cl)cc3)sc2n1`, the Potency was “inactive”. With `OC1CCC(Nc2ncc3nc(Nc4c(F)cc(F)cc4F)n([C@H]4CCOC4)c3n2)CC1` (stereo not given in full) the Potency was “inactive”. With `COc1ccc2c(OC)c3ccoc3nc2c1OC` the Potency was “inactive”. `CC(C)CN(C[C@@H](O)[C@H](Cc1ccccc1)NC(=O)O[C@@H]1CO[C@H]2OCC[C@H]21)S(=O)(=O)c1ccc(N)cc1` was tested, and the Potency was “inactive”. With `O=[N+]([O-])c1cn2c(n1)OCC(OCc1ccc(OC(F)(F)F)cc1)C2` (stereo not given) the Potency was “inactive”. With `COc1cc2oc(-c3ccc(O)cc3O)cc2c(OC)c1CC=C(C)C` the Potency was “inactive”. For `Cc1c(C(=O)Nc2ccc(N3CC(C)OC(C)C3)nc2)cccc1-c1ccc(OC(F)(F)F)cc1` (stereo not given), the Potency was “inactive”. `C=C1C(=O)O[C@@H]2C/C(C)=C\C(=O)/C=C(\C)[C@@H](OC(=O)/C(C)=C\C)[C@H](O)[C@@H]12` was tested, and the Potency was “inactive”. With `CC(=O)O[C@H]1C(=O)[C@@]2(C)[C@H]([C@H](OC(=O)c3ccccc3)[C@]3(O)C[C@H](OC(=O)[C@H](O)[C@@H](NC(=O)c4ccccc4)c4ccccc4)C(C)=C1C3(C)C)[C@]1(OC(C)=O)CO[C@@H]1C[C@@H]2O` the activity change, negative = inhibition was -3.6% [at 11.6 µM]. With `COc1ccc(CC2NCCc3c2[nH]c2ccc(C)cc32)cc1OC` (stereo not given) the Potency was “inactive”. In the case of `Cc1ccc(F)cc1C(=O)Nc1ccc(C(=O)N2Cc3cccn3Cc3ccccc32)c(Cl)c1`, the Potency is reported as “inactive”. With `OCC1OC(Oc2cc(O)cc(/C=C/c3ccc(O)cc3)c2)C(O)C(O)C1O` (stereo not given) the Potency was “inactive”. For `Cc1cn(C2C=CC(CO)O2)c(=O)[nH]c1=O` (stereo not given), the Potency was “inactive”. For `C[C@@H]1C(=O)O[C@H]2[C@@H](O)C34[C@H]5C[C@@H](C(C)(C)C)C36[C@@H](OC(=O)[C@@H]6O)O[C@@]4(C(=O)O5)[C@@]12O` (stereo not given in full), the Potency was “inactive”. `O=C(Nc1ccc(Cl)cc1F)c1ccccc1O` was tested, and the Potency was 1.2 µM (active). `CCOC(=O)Nc1cc(-c2ccc(C)c(NS(C)(=O)=O)c2)nn2c(C)nnc12` was tested, and the Potency was “inactive”. With `Cn1nnc(-c2ccc(-c3ccc(N4C[C@H](COP(=O)(O)O)OC4=O)cc3F)cn2)n1` the Potency was “inactive”.
